What all share (experiment): DAPPL (digital affinity profiling via proximity ligation, sequencing); 10 mM Tris-HCl pH 7.5, 50 mM NaCl, 1 mM DTT, 4% glycerol, room temperature, 30 min; GST-TFs on glutathione beads, 16-mer random dsDNA library, 0.1% formaldehyde crosslink after washing; high values mean tight binding
In one assay the target is T1, FLI1 (Homo sapiens, UniProt Q01543 1-452).
T1 sequence: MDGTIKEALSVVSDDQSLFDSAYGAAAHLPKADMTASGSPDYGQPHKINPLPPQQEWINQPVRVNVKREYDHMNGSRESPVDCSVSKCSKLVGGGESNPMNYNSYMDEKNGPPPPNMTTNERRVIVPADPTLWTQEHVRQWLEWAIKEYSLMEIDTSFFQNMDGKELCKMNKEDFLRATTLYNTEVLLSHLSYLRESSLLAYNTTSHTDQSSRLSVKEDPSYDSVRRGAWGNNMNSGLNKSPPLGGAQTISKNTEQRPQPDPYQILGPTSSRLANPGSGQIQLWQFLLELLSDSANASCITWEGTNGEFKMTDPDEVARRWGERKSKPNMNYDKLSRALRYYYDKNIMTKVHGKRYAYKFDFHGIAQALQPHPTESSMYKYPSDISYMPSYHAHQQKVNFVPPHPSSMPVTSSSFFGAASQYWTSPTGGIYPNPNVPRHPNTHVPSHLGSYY
To be noted: protein: recombinant; tags: N-terminal GST; dsDNA, one strand shown. In outline: (§1)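 Yeast served to express human transcription factors as GST fusions, which were then captured on glutathione beads and labelled with DNA barcodes. Pooled with a tag-only sample, they were incubated with 200 nmole of a 16-mer random double-stranded DNA library for 30 min at room temperature in Tris/NaCl/DTT/glycerol buffer, washed, crosslinked with 0.1% formaldehyde, ligated by proximity, amplified by PCR and sequenced. Dividing each hexamer's read frequency for a factor by its frequency for the tag-only sample gives the binding signal.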

For another assay, the target named is T2, ELK1 (Homo sapiens, UniProt P19419 1-428).
T2 sequence: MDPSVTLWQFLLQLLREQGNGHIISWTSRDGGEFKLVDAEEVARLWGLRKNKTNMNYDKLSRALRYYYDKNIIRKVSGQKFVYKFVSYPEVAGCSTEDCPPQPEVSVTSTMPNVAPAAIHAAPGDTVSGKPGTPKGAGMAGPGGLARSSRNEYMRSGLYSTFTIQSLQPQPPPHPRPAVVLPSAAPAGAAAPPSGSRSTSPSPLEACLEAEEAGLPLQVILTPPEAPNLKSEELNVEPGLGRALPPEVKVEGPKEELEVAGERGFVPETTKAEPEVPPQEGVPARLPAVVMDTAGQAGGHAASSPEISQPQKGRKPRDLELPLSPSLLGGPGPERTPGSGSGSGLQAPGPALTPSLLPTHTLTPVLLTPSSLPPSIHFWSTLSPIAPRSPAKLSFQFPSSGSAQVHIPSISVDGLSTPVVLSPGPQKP
To be noted: protein: recombinant; tags: N-terminal GST; dsDNA, one strand shown. The procedure, abridged: as §1

In a further assay the target is T3, GABPA (Homo sapiens, UniProt Q06546 1-454).
T3 sequence: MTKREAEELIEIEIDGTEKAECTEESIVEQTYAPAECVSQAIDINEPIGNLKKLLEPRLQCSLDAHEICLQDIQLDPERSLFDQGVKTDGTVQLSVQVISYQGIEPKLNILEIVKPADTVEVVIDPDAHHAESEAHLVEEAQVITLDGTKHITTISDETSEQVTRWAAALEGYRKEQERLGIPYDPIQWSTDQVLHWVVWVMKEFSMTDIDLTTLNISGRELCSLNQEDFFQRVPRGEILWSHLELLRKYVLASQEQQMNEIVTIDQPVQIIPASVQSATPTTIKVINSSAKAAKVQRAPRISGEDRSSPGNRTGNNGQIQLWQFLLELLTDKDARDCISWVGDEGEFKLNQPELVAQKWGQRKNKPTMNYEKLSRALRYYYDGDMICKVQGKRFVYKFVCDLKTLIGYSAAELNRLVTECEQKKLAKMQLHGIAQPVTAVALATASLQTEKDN
To be noted: protein: recombinant; tags: N-terminal GST; dsDNA, one strand shown. In outline: as §1

The next assay addresses T4, ERG (Homo sapiens, UniProt P11308 1-479).
T4 sequence: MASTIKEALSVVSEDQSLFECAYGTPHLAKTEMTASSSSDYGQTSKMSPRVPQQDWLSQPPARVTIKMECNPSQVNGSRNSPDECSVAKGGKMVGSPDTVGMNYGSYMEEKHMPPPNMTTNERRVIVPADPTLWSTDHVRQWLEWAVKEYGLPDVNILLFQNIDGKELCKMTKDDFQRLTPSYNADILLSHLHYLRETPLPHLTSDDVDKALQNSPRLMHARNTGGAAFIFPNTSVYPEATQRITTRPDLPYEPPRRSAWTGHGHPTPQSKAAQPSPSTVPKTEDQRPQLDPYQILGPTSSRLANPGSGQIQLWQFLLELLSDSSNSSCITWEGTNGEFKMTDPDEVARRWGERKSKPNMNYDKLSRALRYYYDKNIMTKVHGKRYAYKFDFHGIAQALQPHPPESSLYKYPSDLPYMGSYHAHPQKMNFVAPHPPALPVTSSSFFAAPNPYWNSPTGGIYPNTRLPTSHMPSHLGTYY
To be noted: protein: recombinant; tags: N-terminal GST; dsDNA, one strand shown. In outline: as §1

The target of the next assay is ELF1 (Homo sapiens, UniProt P32519 1-619). To be noted: protein: recombinant; tags: N-terminal GST; dsDNA, one strand shown. The procedure, abridged:
as §1

A further assay addresses T5, EHF (Homo sapiens, UniProt Q9NZC4 1-300).
T5 sequence: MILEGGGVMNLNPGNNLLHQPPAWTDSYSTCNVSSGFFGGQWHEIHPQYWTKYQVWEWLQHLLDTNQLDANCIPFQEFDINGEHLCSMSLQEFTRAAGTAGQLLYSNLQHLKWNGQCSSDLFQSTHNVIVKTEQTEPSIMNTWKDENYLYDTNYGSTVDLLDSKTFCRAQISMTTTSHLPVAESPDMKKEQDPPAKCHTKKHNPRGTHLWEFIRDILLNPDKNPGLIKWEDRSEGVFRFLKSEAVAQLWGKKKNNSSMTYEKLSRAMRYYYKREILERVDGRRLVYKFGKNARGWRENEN
To be noted: protein: recombinant; tags: N-terminal GST; dsDNA, one strand shown. The procedure, abridged:
as §1

Another assay concerns the target SPI1 (Homo sapiens, UniProt P17947 1-270). To be noted: protein: recombinant; tags: N-terminal GST; dsDNA, one strand shown. The procedure, abridged:
as §1

The target in a further assay is SPIB (Homo sapiens, UniProt Q01892 1-262). To be noted: protein: recombinant; tags: N-terminal GST; dsDNA, one strand shown. The procedure, abridged:
as §1

For another assay, the target named is T6, ELK3 (Homo sapiens, UniProt P41970 1-407).
T6 sequence: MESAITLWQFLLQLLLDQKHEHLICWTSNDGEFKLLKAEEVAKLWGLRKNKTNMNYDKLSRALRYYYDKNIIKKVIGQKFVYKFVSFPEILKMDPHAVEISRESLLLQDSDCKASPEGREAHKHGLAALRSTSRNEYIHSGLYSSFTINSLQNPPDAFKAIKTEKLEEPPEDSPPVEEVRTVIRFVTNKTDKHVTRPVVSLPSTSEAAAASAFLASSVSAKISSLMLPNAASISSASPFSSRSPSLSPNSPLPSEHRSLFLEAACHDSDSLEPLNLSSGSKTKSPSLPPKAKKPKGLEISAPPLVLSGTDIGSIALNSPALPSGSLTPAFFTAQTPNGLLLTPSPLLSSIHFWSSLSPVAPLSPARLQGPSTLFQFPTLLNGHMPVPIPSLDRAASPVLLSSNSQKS
To be noted: protein: recombinant; tags: N-terminal GST; dsDNA, one strand shown. In outline:
as §1

A further assay deals with T7, FEV (Homo sapiens, UniProt Q99581 1-238).
T7 sequence: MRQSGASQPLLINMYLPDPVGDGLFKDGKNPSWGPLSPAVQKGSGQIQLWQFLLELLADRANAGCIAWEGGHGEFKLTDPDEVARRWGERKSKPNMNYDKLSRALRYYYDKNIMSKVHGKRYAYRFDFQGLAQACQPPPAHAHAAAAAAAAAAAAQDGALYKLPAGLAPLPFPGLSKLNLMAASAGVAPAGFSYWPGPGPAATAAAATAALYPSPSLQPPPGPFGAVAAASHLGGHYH
To be noted: protein: recombinant; tags: N-terminal GST; dsDNA, one strand shown. The procedure, abridged: as §1

In another assay the target is ETV5 (Homo sapiens, UniProt P41161 1-510). To be noted: protein: recombinant; tags: N-terminal GST; dsDNA, one strand shown. The procedure, abridged:
as §1

The next assay addresses HSF1 (Homo sapiens, UniProt Q00613 1-529). To be noted: protein: recombinant; tags: N-terminal GST; chain copies: 3; dsDNA, one strand shown. In outline: as §1
The target in another assay is T8, SPIC (Homo sapiens, UniProt Q8N5J4 1-248).
T8 sequence: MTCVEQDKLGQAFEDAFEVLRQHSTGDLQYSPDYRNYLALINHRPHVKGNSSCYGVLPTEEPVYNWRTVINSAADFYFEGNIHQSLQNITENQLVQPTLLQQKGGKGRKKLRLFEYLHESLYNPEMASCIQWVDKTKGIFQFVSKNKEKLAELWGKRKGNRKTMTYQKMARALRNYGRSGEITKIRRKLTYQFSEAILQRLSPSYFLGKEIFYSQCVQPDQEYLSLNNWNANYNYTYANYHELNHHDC
To be noted: protein: recombinant; tags: N-terminal GST; dsDNA, one strand shown. The procedure, abridged:
as §1

For the next assay, the target named is ELF4 (Homo sapiens, UniProt Q99607 1-663). To be noted: protein: recombinant; tags: N-terminal GST; dsDNA, one strand shown. The procedure, abridged: as §1
Sequence of ELF4 (Q99607 whole entry): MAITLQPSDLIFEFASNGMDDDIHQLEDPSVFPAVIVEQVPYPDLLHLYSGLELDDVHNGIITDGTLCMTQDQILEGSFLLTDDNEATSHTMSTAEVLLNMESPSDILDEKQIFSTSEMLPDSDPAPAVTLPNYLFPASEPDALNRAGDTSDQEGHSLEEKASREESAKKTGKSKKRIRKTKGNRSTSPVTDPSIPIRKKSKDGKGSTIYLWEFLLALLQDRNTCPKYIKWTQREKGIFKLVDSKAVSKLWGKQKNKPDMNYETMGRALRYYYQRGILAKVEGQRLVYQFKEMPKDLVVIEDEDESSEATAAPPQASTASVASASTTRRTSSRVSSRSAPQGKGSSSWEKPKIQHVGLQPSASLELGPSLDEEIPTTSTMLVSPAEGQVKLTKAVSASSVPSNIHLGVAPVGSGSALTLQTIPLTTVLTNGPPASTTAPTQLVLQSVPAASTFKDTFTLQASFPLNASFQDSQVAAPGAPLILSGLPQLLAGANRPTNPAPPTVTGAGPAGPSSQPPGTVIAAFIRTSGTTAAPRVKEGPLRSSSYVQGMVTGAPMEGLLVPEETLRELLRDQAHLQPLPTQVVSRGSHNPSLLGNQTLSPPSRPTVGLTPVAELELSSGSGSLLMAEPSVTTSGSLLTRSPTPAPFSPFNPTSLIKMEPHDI
For another assay, the target named is T9, ELK4 (Homo sapiens, UniProt P28324-2 1-405).
T9 sequence: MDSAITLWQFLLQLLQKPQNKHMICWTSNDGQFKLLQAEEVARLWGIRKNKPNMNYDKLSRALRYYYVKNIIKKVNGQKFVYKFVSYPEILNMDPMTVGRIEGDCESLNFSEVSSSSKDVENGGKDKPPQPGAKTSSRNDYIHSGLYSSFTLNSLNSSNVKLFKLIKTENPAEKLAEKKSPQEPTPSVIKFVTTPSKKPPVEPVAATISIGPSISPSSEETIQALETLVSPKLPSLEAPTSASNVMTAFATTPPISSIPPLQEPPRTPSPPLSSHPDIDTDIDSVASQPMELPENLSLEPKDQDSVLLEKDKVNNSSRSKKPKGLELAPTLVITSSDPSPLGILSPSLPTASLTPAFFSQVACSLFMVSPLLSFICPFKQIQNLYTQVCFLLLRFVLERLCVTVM
To be noted: protein: recombinant; tags: N-terminal GST; dsDNA, one strand shown. In outline: as §1

For another assay, the target named is T10, ETV2 (Homo sapiens, UniProt O00321 1-342).
T10 sequence: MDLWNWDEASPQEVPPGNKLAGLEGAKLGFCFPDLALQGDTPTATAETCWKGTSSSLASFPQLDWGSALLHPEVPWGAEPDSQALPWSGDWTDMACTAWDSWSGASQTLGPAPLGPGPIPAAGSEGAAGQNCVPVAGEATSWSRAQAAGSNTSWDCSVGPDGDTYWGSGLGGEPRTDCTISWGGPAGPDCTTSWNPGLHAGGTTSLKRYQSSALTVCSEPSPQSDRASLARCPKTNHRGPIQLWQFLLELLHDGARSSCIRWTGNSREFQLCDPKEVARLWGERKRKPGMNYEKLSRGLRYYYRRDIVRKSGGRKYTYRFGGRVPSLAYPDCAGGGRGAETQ
To be noted: protein: recombinant; tags: N-terminal GST; dsDNA, one strand shown. In outline:
as §1

For the next assay, the target named is T11, ELF3 (Homo sapiens, UniProt P78545 1-371).
T11 sequence: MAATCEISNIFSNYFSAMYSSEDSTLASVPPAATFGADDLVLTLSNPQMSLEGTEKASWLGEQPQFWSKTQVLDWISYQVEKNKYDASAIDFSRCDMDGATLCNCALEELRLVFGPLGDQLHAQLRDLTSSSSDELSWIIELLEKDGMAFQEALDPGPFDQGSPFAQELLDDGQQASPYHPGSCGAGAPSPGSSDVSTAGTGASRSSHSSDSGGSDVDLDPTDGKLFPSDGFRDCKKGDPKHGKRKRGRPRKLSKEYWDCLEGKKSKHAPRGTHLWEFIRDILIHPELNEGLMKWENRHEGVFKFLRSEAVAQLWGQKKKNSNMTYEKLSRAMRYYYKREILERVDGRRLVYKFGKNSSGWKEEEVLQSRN
To be noted: protein: recombinant; tags: N-terminal GST; dsDNA, one strand shown. The procedure, abridged: as §1

For a further assay, the target named is CRX (Homo sapiens, UniProt O43186 1-299). To be noted: protein: recombinant; tags: N-terminal GST; dsDNA, one strand shown. The procedure, abridged:
as §1

A further assay concerns the target ETV1 (Homo sapiens, UniProt P50549 1-477). To be noted: protein: recombinant; tags: N-terminal GST; dsDNA, one strand shown. In outline:
as §1

Sequence of ELF1 (P32519 whole entry): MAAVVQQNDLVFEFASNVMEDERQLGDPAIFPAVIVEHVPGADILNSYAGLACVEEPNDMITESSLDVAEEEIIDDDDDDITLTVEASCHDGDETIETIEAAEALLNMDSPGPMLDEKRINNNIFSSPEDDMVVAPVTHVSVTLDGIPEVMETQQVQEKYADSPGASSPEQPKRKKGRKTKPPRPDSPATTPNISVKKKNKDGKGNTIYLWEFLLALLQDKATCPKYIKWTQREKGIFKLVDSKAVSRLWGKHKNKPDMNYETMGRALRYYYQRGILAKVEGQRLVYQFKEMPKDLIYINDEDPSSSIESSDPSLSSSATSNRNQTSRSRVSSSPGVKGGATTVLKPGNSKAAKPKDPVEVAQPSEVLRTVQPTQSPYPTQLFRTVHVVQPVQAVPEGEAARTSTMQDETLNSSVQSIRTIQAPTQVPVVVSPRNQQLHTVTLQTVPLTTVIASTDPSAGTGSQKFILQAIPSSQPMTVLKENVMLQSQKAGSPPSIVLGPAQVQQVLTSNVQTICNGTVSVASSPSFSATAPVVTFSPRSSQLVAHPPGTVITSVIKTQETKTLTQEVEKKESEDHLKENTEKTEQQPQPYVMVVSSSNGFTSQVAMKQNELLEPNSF
Sequence of ETV5 (P41161 whole entry): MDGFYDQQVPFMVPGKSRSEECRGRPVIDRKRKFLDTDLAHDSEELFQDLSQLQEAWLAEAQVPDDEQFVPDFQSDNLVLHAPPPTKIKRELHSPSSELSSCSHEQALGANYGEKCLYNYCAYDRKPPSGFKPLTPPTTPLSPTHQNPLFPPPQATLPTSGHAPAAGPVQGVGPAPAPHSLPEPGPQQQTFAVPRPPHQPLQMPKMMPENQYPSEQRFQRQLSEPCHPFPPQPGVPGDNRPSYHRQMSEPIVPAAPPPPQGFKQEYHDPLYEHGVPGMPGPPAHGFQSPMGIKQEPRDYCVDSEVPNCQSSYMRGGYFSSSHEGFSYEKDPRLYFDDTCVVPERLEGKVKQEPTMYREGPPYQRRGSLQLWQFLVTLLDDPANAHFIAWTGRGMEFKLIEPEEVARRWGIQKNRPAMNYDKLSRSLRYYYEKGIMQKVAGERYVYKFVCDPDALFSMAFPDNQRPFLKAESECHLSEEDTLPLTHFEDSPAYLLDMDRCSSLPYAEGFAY
Sequence of ETV1 (P50549 whole entry): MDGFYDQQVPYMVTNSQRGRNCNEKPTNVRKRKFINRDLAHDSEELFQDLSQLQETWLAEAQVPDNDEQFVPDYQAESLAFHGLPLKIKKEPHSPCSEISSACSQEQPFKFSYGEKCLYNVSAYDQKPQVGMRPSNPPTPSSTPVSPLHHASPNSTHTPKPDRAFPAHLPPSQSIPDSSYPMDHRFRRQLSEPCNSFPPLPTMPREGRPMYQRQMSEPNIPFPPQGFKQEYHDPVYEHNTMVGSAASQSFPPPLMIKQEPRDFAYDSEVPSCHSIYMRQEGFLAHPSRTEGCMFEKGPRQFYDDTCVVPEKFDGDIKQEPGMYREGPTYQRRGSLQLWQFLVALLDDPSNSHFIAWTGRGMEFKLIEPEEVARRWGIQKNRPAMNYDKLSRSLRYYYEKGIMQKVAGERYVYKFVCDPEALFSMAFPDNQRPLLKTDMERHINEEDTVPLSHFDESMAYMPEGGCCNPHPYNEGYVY
Sequence of HSF1 (Q00613 whole entry): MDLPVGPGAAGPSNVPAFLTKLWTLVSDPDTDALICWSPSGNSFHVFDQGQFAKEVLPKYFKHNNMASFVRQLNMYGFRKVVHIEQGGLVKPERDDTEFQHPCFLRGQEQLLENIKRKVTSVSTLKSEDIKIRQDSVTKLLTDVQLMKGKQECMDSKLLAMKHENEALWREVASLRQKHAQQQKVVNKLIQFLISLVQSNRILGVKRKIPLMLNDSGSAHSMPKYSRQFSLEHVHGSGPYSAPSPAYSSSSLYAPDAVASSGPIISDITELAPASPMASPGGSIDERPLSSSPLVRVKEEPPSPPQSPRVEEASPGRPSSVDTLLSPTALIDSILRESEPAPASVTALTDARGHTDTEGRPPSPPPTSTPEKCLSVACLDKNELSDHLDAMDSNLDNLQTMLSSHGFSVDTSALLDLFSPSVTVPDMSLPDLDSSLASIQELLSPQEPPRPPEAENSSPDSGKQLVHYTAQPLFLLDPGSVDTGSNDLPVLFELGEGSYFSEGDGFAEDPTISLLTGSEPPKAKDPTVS
Sequence of SPIB (Q01892 whole entry): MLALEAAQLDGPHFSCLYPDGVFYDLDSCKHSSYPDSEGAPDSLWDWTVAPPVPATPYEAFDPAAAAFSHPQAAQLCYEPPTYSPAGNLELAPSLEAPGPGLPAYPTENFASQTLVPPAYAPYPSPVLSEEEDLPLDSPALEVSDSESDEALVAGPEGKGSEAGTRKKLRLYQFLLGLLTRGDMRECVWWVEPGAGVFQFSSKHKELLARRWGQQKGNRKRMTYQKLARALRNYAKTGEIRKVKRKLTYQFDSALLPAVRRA
Sequence of CRX (O43186 whole entry): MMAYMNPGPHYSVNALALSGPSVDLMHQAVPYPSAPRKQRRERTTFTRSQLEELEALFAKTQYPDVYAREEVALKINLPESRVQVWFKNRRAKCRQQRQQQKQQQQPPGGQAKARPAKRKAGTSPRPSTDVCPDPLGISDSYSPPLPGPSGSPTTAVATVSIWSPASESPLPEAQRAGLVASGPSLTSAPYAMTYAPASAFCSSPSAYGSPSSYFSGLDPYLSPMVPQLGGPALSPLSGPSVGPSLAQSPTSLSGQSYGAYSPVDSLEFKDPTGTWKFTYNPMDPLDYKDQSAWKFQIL

Regarding TGCATT, the binding signal was 1.34 fold enrichment (6-mer frequency, TF over GST control) in the assay with FLI1; 1.34 fold enrichment (6-mer frequency, TF over GST control) with ELK1; 1.37 fold enrichment (6-mer frequency, TF over GST control) with GABPA; 1.24 fold enrichment (6-mer frequency, TF over GST control) with ERG; 1.33 fold enrichment (6-mer frequency, TF over GST control) in the assay with ELF1; 1.3 fold enrichment (6-mer frequency, TF over GST control) with EHF. For the same sequence, the binding signal in the assay with SPI1 was 1.31 fold enrichment (6-mer frequency, TF over GST control); in the assay with SPIB, 1.34 fold enrichment (6-mer frequency, TF over GST control); in the assay with ELK3, 1.35 fold enrichment (6-mer frequency, TF over GST control); in the assay with FEV it was 1.38 fold enrichment (6-mer frequency, TF over GST control); with ETV5, 1.3 fold enrichment (6-mer frequency, TF over GST control); with HSF1 it was 1.24 fold enrichment (6-mer frequency, TF over GST control). Also, the binding signal with SPIC is 1.44 fold enrichment (6-mer frequency, TF over GST control); in the assay with ELF4, 1.36 fold enrichment (6-mer frequency, TF over GST control); with ELK4, 1.38 fold enrichment (6-mer frequency, TF over GST control); with ETV2 it was 1.39 fold enrichment (6-mer frequency, TF over GST control); with ELF3, 1.49 fold enrichment (6-mer frequency, TF over GST control); with CRX it was 1.32 fold enrichment (6-mer frequency, TF over GST control). For the same sequence, the binding signal in the assay with ETV1 was 1.32 fold enrichment (6-mer frequency, TF over GST control).

The values above are taken from PMC7862700, “An all-to-all approach to the identification of sequence-specific readers for epigenetic DNA modifications on cytosine”.
